PubChem BioAssay (NCATS)
“And” between values parts separate entries of the source, which are not always exact repeats. Equal entries are not always repeated. A number with no mark means an inactive call. Records with an inconclusive call do not appear. A structure can be active in one record and inactive in another. The source made the active and inactive calls. Unless noted, calls come from the whole dose curve; as a rule, active = well fitted curve in the direction sought with a large enough effect; inconclusive = small, poorly fitted or top-dose-only effect, or another doubt; inactive = no such curve, though single readings can be large; an effect the other way counts as inactive or inconclusive.

Key:
Tov112D = assay: Primary qHTS to identify gynecologic anti-cancer compounds using libraries of approved drugs and bioactive compounds (AID 1345084); conditions: Gynecologic cancer cell panel viability, ATPlite luminescence, 48 h; series mostly up to 57.5 µM; note: % is set by controls: 0 for no effect and ±100 for the full control effect; nearly all actives have a fitted effect of over 55% in size
Outline: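 Cells, 1,000 per well, were allowed to settle for 16 h at 37 C before compound addition. Five concentrations were tested for 48 h, and viability was read by ATPlite luminescence after 15 min at room temperature.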

[1] = Drug repurposing screens with cells derived from glioblastoma tumor samples (AID 1345199); conditions: GBM patient neurospheres viability, ATP luminescence, 48 h; note: nearly all actives have a fitted effect of over 40% in size; note: potency is the fitted concentration of half-maximal effect; for activity, negative = cell killing: % is set by controls: 0 for no effect and ±100 for the full control effect
Outline: (§1)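 Four patient lines of CD133+ GBM neurospheres were screened at several concentrations; hits were retested in those lines plus three slower-growing GBM lines, using 48-hour treatment and ATP-based viability.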

astro = assay: as above; conditions: viability, ATP luminescence, 48 h; series mostly up to 45.9 µM
Outline: as §1

[2] = qHTS assay for small molecule activators of the human pregnane X receptor (PXR) signaling pathway (AID 720659; call rule not given here; note: 0% is about no effect)
[3] = target: Nuclear receptor subfamily 1 group I member 2 (Rattus norvegicus) (UniProt Q9R1A7); assay: qHTS assay for small molecule activators of the rat pregnane X receptor (rPXR) signaling pathway (AID 651751; call rule not given here; note: 0% is about no effect); conditions: rPXR reporter cells, luciferase (One-Glo), 24 h
[4] = at 45.9 µM (top of the series), tumour line B
[5] = at 45.9 µM (top of the series), tumour line D
[6] = at 46.1 µM (top of the series), tumour line C
[7] = at 46 µM (top of the series), tumour line A

Nuclear receptor subfamily 1 group I member 2 (Rattus norvegicus), sequence (Q9R1A7 whole entry, looked up): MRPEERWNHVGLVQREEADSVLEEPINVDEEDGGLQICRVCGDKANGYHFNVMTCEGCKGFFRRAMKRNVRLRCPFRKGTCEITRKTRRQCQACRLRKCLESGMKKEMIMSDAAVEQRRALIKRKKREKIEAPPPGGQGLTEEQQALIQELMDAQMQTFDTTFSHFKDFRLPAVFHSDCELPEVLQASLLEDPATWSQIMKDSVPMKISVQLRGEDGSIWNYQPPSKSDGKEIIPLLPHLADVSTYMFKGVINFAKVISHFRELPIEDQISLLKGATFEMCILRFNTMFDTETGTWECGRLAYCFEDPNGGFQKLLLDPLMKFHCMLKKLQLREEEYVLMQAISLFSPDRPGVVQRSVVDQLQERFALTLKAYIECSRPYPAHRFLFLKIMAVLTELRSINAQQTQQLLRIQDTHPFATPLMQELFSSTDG

Compound | Potency (Tov112D) | activity, negative = cell killing [1, 4] | activity, negative = cell killing [1, 5] | activity, negative = cell killing [1, 6] | Potency ([1]; tumour line A) | Potency (astro) | activity, negative = cell killing [1, 7] [%] | outcome [2] | max response [3]
CC(C)NCC(O)COc1ccc(CCOCC2CC2)cc1 (centres undefined) | inactive | -17.4% | -21.3% | -27.5% | 17.8 µM (active) | inactive | – | – | –
Nc1nnc(-c2cccc(Cl)c2Cl)c(N)n1 | inactive | -10.9% | -13.4% | -25.4% | – | inactive | -13.9 | – | –
CCC1(c2ccccc2)C(=O)NCNC1=O | inactive | -7.45% | 9.05% | -6.01% | – | inactive | -15.2 | inactive | –
Cn1c(=O)c2[nH]cnc2n(C)c1=O | inactive | -8.57% | -12.3% | -5.36% | – | inactive | -8.84 | inactive | 5.46%
NCCS(=O)(=O)O | inactive | -27.3% | -0.425% | -20.3% | – | – | 17.9 | – | –
CC1(C)O[C@H]2CC(=O)OC[C@]23[C@H]2CC[C@@]4(C)[C@H](c5ccoc5)OC(=O)[C@H]5O[C@]54[C@]2(C)C(=O)C[C@@H]13 | inactive | -1.56% | -7.18% | 3.51% | – | inactive | -18.9 | – | –
COc1ccc2c(c1)c(CC(=O)O)c(C)n2C(=O)c1ccc(Cl)cc1 | inactive | -14.6% | -6.82% | -12.3% | – | inactive | -26.1 | inactive | -2.59% and -3.57%
Cc1ccccc1N1C(=O)c2cc(S(N)(=O)=O)c(Cl)cc2NC1C (centres undefined) | inactive | -0.853% and -2.25% | 16.5% and -1.42% | -19% and -29.3% | 35.5 µM (active) | inactive | -25.2 | – | –
NC(=O)OCC(COC(N)=O)c1ccccc1 | inactive | 2.73% | -0.95% | 48.2% | – | inactive | -11.1 | – | –
